Laboratory results taken from PubChem BioAssay.

Target: Nuclear receptor coactivator 1 (Homo sapiens) (UniProt Q15788)
Assay: NCOA1 GAL4-fusion reporter inhibition – cell-based, luminescence, quadruplicate, confirmation (AID 588820);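 further: 0% = DMSO wells and 100% = gossypol 36 µM treated wells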
Details: HEK293 GAL4-SRC1 luciferase reporter, at 3.6 µM, hits give high values;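 active means mean inhibition above 46.68%, the untreated control wells mean plus 3 SD; inactive means the rest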

Nuclear receptor coactivator 1 (Homo sapiens), sequence (Q15788 whole entry, looked up, the tested form may be a part): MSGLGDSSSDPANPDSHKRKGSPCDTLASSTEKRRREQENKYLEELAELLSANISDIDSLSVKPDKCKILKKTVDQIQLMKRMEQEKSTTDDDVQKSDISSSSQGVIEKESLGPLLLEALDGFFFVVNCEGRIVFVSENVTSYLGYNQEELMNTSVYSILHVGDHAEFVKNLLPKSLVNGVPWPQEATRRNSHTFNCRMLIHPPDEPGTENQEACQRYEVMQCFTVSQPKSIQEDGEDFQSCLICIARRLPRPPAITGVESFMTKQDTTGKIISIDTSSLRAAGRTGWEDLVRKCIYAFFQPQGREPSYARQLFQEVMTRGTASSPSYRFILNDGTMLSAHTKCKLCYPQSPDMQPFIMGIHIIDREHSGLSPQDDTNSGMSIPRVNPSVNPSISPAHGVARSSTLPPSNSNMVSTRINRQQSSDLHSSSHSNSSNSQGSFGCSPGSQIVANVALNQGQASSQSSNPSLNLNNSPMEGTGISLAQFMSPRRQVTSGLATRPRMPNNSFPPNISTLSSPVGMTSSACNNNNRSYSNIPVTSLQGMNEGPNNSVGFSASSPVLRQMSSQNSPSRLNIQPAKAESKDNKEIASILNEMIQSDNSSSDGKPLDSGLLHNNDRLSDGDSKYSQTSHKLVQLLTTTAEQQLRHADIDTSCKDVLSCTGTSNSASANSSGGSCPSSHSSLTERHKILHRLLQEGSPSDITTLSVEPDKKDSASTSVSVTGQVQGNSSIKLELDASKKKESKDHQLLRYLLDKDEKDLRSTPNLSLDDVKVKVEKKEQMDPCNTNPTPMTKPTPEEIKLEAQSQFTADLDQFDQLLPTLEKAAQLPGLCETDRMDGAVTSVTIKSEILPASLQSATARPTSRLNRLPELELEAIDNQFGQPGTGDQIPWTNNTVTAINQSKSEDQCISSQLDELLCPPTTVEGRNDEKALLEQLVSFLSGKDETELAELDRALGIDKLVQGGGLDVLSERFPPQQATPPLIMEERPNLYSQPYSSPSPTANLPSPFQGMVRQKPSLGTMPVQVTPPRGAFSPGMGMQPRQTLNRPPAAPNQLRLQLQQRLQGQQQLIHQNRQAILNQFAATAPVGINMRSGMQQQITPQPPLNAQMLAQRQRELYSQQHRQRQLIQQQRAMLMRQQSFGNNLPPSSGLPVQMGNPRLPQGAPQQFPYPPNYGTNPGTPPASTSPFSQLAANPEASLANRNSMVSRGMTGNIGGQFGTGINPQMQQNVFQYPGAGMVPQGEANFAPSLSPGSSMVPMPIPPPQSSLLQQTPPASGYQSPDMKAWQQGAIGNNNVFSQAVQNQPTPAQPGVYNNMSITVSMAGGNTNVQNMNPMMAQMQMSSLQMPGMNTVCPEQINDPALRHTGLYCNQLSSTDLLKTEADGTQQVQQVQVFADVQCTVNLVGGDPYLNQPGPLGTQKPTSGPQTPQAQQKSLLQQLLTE

inhibition, inactive:
COc1ccc(OCC(=O)Nc2ccc3c(c2)n(C)c(=O)n3C)cc1 -14.2%
Cc1nc(N=C(N)N)nc2ccccc12 2.65%
CCOc1ncccc1C(=O)NC(C)CCc1ccccc1 (stereo not given) 0.01%
CCC(CC)C(=O)N(C)c1c(C)nc2c(OCc3ccc(OC(F)F)cc3)cccn12 -18.2%
Nc1ccn(C2OC(CO)C(O)C2O)c(=O)n1 (stereo not given) 24.8%
O=C(COC(=O)C1CCN(c2ccc(C(F)(F)F)cn2)CC1)NCc1cccc(Cl)c1 1.02%
CS(=O)(=O)c1ccc(NC(=O)CCN2C(=O)C3CCCCC3C2=O)cc1 (stereo not given) -9.83%
CSc1ccc(CN2CCN(C(=O)CC(C)C)CC2)cc1 -3.21%
CN(Cc1ccccc1)C(=O)c1ccc(NC(=O)C2CCCN(C(=O)OC(C)(C)C)C2)cc1 (stereo not given) -1.28%
Cc1nn(-c2ccccc2)c(N2CCCC2)c1/C=N/NC(=S)Nc1ccc(F)cc1 3.12%
CC(=O)N1CN(C2CCCC2)Cc2c1sc1c2CCCC1 6.63%
O=C1Nc2cc(C(=O)NCC3CCCO3)ccc2S/C1=C/c1ccccc1F (stereo not given) -7.31%
COc1ccc(-c2[nH]ncc2CN2CCC(O)(c3ccc(Cl)cc3)CC2)cc1 13.2%
C/C(=N\NC(=O)C(C)Oc1ccc([N+](=O)[O-])cc1)c1ccccn1 (stereo not given) -226%
CN(C(=O)COC(=O)c1ccc2[nH]c3c(c2c1)CCCC3)C1CCS(=O)(=O)C1 (stereo not given) -0.53%
COc1ccc(OC)c(/C=N/NC(=O)c2cc3c(OC)cccc3[nH]2)c1 -19.2%
CN(C(=O)c1cccc(NC(=O)Cc2ccc(NC(=O)C3CCCN(C(=O)CCc4ccccc4)C3)cc2)c1)C1CCCC1 (stereo not given) -3.52%
CN1C(=O)C(O)(C2CCCCCC2=O)c2ccccc21 (stereo not given) -7.54%
O=C(Nc1sc2c(c1C(=O)NCCCO)CCCC2)c1ccccc1 -30.3%
O=[N+]([O-])c1ccc(CSc2ccc(S(=O)(=O)N3CCOCC3)cn2)cc1 -7.09%
O=C(Nc1ccccc1)c1ccc(S(=O)(=O)NCc2cccnc2)cc1 -8.68%
O=C(NNc1ccnc2cc(Cl)ccc12)C1CCCCC1 -34.1%
CCCCCN(C(=O)CCC(=O)OCC(=O)N(CC#N)c1ccccc1)c1c(N)n(CCCC)c(=O)[nH]c1=O -5.77%
O=C(NNC(=O)c1ccccc1O)c1ccc(Cl)c(S(=O)(=O)N2CCc3ccccc32)c1 8.03%
CCCC(=O)N1CCCC(c2cc(C(=O)Nc3ccccc3)no2)C1 (stereo not given) -49.1%
COc1ccccc1C1NC(=O)NC(C)=C1C(=O)OC1CCCC(C)C1 (stereo not given) 6.58%
CC1CC(C)CN(c2ncnc3c2cnn3-c2ccc(Cl)cc2)C1 (stereo not given) -96.6%
COc1cccc(C=NNC(=O)c2ccncc2)c1O 7.89%
Cc1ccc(-n2ccc(-c3nn(-c4ccccc4)ccc3=O)n2)cc1 6.13%
Cc1ccc(O)c(C(=O)c2cnn(C(=O)COc3ccc(Cl)cc3)c2)c1 23.6%
O=[N+]([O-])c1ccc(C[n+]2cccc3c4ccccc4ccc32)cc1 3.12%
CN1CCN(c2nc(-c3cccs3)nc3ccccc23)CC1 14.3%
O=C(c1ccccc1)C1CCN(C(=O)c2cccs2)CC1 -10%
Cc1ccc(S(=O)(=O)c2nc(-c3ccccc3Cl)oc2NCCCN2CCOCC2)cc1 -13.7%
CSc1ccc(CN2CCN(Cc3ccc([N+](=O)[O-])cc3)CC2)cc1 -10.7%
COc1ccc(NC(=O)CN(C)C(=O)c2ccc(N3CCCCC3)c([N+](=O)[O-])c2)cc1 -5.37%
CC(C)Cn1c(N)c(C(=O)COC(=O)c2cc3ccccc3cc2O)c(=O)n(C)c1=O 14.6%
CCN(CC)S(=O)(=O)c1ccc(NC(=O)c2ccc(N3CCCC3=O)cc2)cc1 3.05%
Cc1cc(C)c(OCCN2CCCC2)c(Cl)c1 -3.95%
COc1ccc(-c2nc(N3CCOCC3)nc3n[nH]c(N)c23)cc1 5.53%
